Test results reported in PubChem BioAssay (NCATS).
Values joined by “and” are separate entries in the source; they are usually repeats but may differ in a detail not shown here. Equal entries are not always repeated. Records with an inconclusive call do not appear. Values without a mark were called inactive. Active and inactive are the calls of the source. Calls follow the shape of the dose curve; as a rule, active = well fitted inhibition curve with a large enough effect; inconclusive = small, poorly fitted or top-dose-only effect; inactive = flat fitted curve, though single readings scatter.

The molecules below were run on KB-3-1 (assay: Cytotoxic Profiling of Annotated Libraries Using Quantitative High-Throughput Screening (AID 1296008; also: nearly all actives have a fitted effect of over 60% in size)). Settings: Five cell lines viability, CellTiter-Glo ATP luminescence, 48-72 h; max response: active compounds read low.
Outline: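 Cells exposed to compounds for 48 or 72 hr at 37 degrees Celsius. Viability read as ATP-coupled luminescence with CellTiter-Glo after 10 min at room temperature.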
% is scaled to controls: 0 for no effect and ±100 for the full control effect; potency is read from the fitted curve at half-maximal effect.

Compound	max response	Potency
c1csc(C2(N3CCCCC3)CCCCC2)c1	5.46%	–
O=C1CCCCC1CN1CCCCC1 (centres undefined)	4.12%	–
C[C@]12CC[C@H](O)C[C@H]1CC[C@@H]1[C@@H]2CC[C@]2(C)[C@@H](c3ccc(=O)oc3)C[C@H]3O[C@]132	–	1.84 µM (active)
CCCCNCC(O)c1ccc(O)cc1 (centres undefined)	13.7%	–
Clc1ccc(Cl)cc1	0.597%	–
O=P(O)(O)C(Cl)(Cl)P(=O)(O)O	-7.13%	–
[H+].[H+].[Hg+2].[O-]B([O-])[O-].[c-]1ccccc1	–	8.2 µM (active)
CC[N+](C)(CC)CCOC(=O)C(O)(c1ccccc1)c1ccccc1	-0.181%	–
Cc1cc(C)cc(C(=O)OC2C[C@H]3CC[C@@H](C2)N3C)c1 (some centres undefined)	-7.52%	–
c1ccc2sc(SNC3CCCCC3)nc2c1	-2.06%	–
CN(C)CCCCCCN(C)C (tested in a mixture with another compound)	0.743%	–
CNC(C)C(O)c1ccc(O)cc1 (centres undefined)	-2.38% and -4.74%	–
CC(C)(O)[C@@H]1[C@H]2OC(=O)[C@@H]1[C@]1(O)C[C@H]3O[C@]34C(=O)O[C@H]2[C@]14C	0.436% and -3.57%	–
COc1ccc(OC)c([C@@H](O)[C@H](C)N)c1	-0.699%	–
NCC[C@H](O)C(=O)N[C@@H]1C[C@H](N)[C@@H](O[C@H]2O[C@H](CN)[C@@H](O)[C@H](O)[C@H]2N)[C@H](O[C@@H]2O[C@H](CO)[C@@H](O)[C@H]2O)[C@H]1O	11%	–
Cn1sc(Cl)cc1=O	-13.7%	–
OC[C@@H](O)[C@H]1O[C@@H]2O[C@@H](C(Cl)(Cl)Cl)O[C@@H]2[C@H]1O	1.39%	–

Compound	max response	Potency
CC(Cc1ccccc1)NC=O (centres undefined)	2%	–
Oc1ccc2c3c1O[C@H]1[C@@H](O)CC[C@@]4(O)[C@@H](C2)N(CC2CCC2)CC[C@]314	4.11%	–
Cc1cccc(C(C)c2cnc[nH]2)c1C (centres undefined)	8.09%	–
ClCC1CO1 (centres undefined)	-11%	–
CN[C@H]1C[C@@H](N)[C@H](O)[C@@H](O[C@@H]2O[C@H](CO)[C@H](O)[C@@H]3OC4(O[C@H]23)O[C@H](C(N)CO)[C@H](O)[C@H](O)[C@H]4O)[C@@H]1O (some centres undefined)	-7% and 5.21%	–
O=Cc1ccco1	3.99%	–
CC(C)[C@@]1(NC(=O)[C@@H]2C[C@@H]3c4cccc5[nH]cc(c45)C[C@H]3N(C)C2)O[C@@]2(O)[C@@H]3CCCN3C(=O)[C@H](Cc3ccccc3)N2C1=O	25.3% and -16.4%	–
O[C@H]1[C@H]2[C@H](O)CCCN2C[C@H]1O	-14%	–
CCCC(C)C1(CC)C(=O)NC(=O)NC1=O (centres undefined)	-12.9%	–
CCCCCc1cc(O)c2c(c1)OC(C)(C)[C@@H]1CCC(C)=C[C@@H]21	-12.3%	–
CNC(=O)Oc1ccccc1C(=O)Nc1ccccc1	-7.71%	–
[O]=[Cd]	-8.4%	–
CCN1C[C@]2(COC)[C@H](O)C[C@H](OC)[C@@]34[C@@H]5C[C@@]6(O)[C@H](OC(=O)c7ccccc7)[C@@H]5[C@@](OC(C)=O)([C@@H]([C@H](OC)[C@H]23)[C@@H]14)[C@@H](O)[C@@H]6OC	2.56%	–
O=C/C=C/c1ccccc1	17.4%	–
CC1CCC(C(C)C)C(OC(=O)c2ccccc2N)C1 (centres undefined)	24.6%	–
O=C(O)C(Cl)(Cl)Cl	-15.3%	–
CN(C)[C@H](Cc1ccccc1)c1ccccc1	1.61%	–
